# Values joined by “and” are separate entries in the source; they are usually repeats but may differ in a detail not shown here. Equal entries are not always repeated. Results filed as inconclusive are left out. Where a call stands in place of a potency, no number is given. More than one record can exist for a structure, and the calls need not agree. Active and inactive are the calls of the source. Calls come from the whole dose curve; as a rule, active = well fitted cell-killing curve with a large enough effect in the repeat runs; inconclusive = weak or mixed curves, or effect the other way; inactive = no such curve, though single readings can be large or run the other way.
# Assay: qHTS assay for identifying genotoxic compounds that show differential cytotoxicity against isogenic chicken DT40 cell lines with known DNA damage response pathways - wild type cell line (AID 743012); note: nearly all actives have a fitted effect of over 60% in size
# Conditions: DT40 wild type chicken cells viability, CellTiter-Glo, 40 h; series mostly up to 68.4 µM
# Excerpt: U.S. Tox21 Program National Center for Advancing Translational Sciences [NCATS] NIH Chemical Genomics Center [NCGC] U.S. Environmental Protection Agency [EPA] National Institutes of Environmental Health Sciences [NIEHS] National Toxicology Program [NTP] U.S. Food and Drug Administration [FDA] Tox21 Assay Overview: DNA repair pathways play a critical role in cellular homeostasis by repairing DNA damage induced by endogenous processes and xenobiotics. Isogenic chicken DT40 cell lines deficient in different DNA repair pathways can be used to identify genotoxic compounds and aid in characterizing the nature of the DNA damage induced. Two DNA repair-deficient cell lines with disrupted genes, Rad54/Ku70 or Rev3, were used to screen the Tox21 10K compound library. Possible genotoxicity was based on the presence of a significant increase in cytotoxicity in one or more of the DNA repair-deficient cell lines compared to that observed in the parental DNA repair-proficient cell line. CellTiter Glo viability assay (Promega, Madison, WI) was used to measure cell viability in these cells after compound treatment. This assay includes the data from the wild type cell line.
# Tox21 Assay Protocol Summary: 300 DT40 wild type cells in 5 uL/well were dispensed into white, solid-bottom 1536-well plates using a Multidrop Combi (ThermoFisher Scientific, Waltham, MA) dispenser. After the assay plates were incubated at 37 C/5% CO2 for approximately 0.5 hour, 23 nL of compounds dissolved in DMSO, positive controls or DMSO only was transferred into the assay plate by a pintool work station (Kalypsys, San Diego, CA). The assay plates were incubated at 37 C/5% CO2 for 40 hours. After 5 uL per well of CellTiter-Glo reagent was added into each well of the assay plates, the plates were incubated for 30 min at room temperature and the luminescence intensity of the plates was measured using a ViewLux (PerkinElmer, Shelton, CT) plate reader.
# Potency is the fitted concentration of half-maximal effect.
row,Compound,Potency
1,CCC(C)C=O (stereo not given),inactive
2,CCC(=O)O,inactive
3,Nc1nc2ncc(CNc3ccc(C(=O)N[C@@H](CCC(=O)O)C(=O)O)cc3)nc2c(=O)[nH]1,inactive
4,S=c1nc[nH]c2nc[nH]c12,23.7 µM (active)
5,Cc1ccc(C)c(C)c1,inactive
6,Clc1cc(Cl)c(Cl)cc1Cl,inactive
7,CNC[C@H](O)[C@@H](O)[C@H](O)[C@H](O)CO,inactive
8,O=Nc1ccc(O)cc1,inactive
9,O=S(=O)(O)c1cc(S(=O)(=O)O)c2c(N=Nc3ccccc3)c(O)ccc2c1,inactive
10,CCCCNC(N)=O,inactive
11,Cc1cc(O)c2c(c1)C(=O)c1cc(O)cc(O)c1C2=O,27.3 µM (active)
12,CCCCC(CC)COC(C)=O (stereo not given),inactive
13,COCC(=O)O,inactive
14,CCCCOCCOCCOC(=O)CCCCC(=O)OCCOCCOCCCC,inactive
15,CCCCCCCCCCC=CC1CC(=O)OC1=O (stereo not given),inactive
16,C=CC(=O)OCCCCCCCC(C)C,inactive and 48.5 µM (active)
17,O=S(=O)(Oc1ccc(Cl)cc1Cl)c1ccccc1,inactive
18,CC1=CC[C@H]2C[C@@H]1C2(C)C,inactive
19,CCOC(=O)[C@H](CCc1ccccc1)N[C@@H](C)C(=O)N1Cc2ccccc2C[C@H]1C(=O)O,inactive
20,CCCCC(CC)COC(=O)/C=C\C(=O)OCC(CC)CCCC (stereo not given),inactive

row,Compound,Potency
1,Nc1cc(-c2ccncc2)c[nH]c1=O,inactive
2,CCCCCCCCCC(=O)O,inactive
3,O=C(c1ccc(O)cc1)c1ccc(O)cc1O,inactive
4,Oc1ccc2ccccc2c1N=Nc1ccccc1,inactive
5,CC1=C(CC(=O)O)c2cc(F)ccc2/C1=C\c1ccc(S(C)=O)cc1 (stereo not given),inactive and 68.6 µM (active)
6,CCCCC(CC)COC(=O)CCCCCCCC(=O)OCC(CC)CCCC (stereo not given),inactive
7,C=C(C#N)C(=O)OCC,inactive and 43.3 µM (active)
8,CC(C)n1c(/C=C/[C@@H](O)C[C@@H](O)CC(=O)O)c(-c2ccc(F)cc2)c2ccccc21,1.06 µM (active) and 6.11 µM (active)
9,OCCOCCOCCOCCO,inactive
10,O=C(O)c1cc(-c2ccccc2)nc2ccccc12,inactive
11,CC#C[C@]1(O)CC[C@H]2[C@@H]3CCC4=CC(=O)CCC4=C3[C@@H](c3ccc(N(C)C)cc3)C[C@@]21C,5.96 µM (active) and 30.6 µM (active)
12,NCCNCCNCCNCCN,inactive
13,O=[N+]([O-])c1cccc(Cl)c1,inactive
14,CC(=O)CCc1ccccc1,inactive
15,O=C1O[C@H](CO)[C@@H](O)[C@H](O)[C@H]1O,inactive
16,CC[Si](OC(C)=O)(OC(C)=O)OC(C)=O,inactive
17,Nc1c(S(=O)(=O)O)cc(Br)c2c1C(=O)c1ccccc1C2=O,inactive
18,OCC1CCCO1 (stereo not given),inactive
19,CC(C)NCC(O)COc1cccc2ccccc12 (stereo not given),inactive
20,OC1CCCC1,inactive
